Among the data in PubChem BioAssay AID1611 (NINDS Approved Drug Screening Program, 2009) are fold change values, retold here.

The assay in a line: inducers of human heat shock response, cell-based, HSE luciferase (AID 1611). Particulars: human cells, HSE-luciferase heat shock reporter; stronger effect = higher value.
Consider `Cc1nnc(NS(=O)(=O)c2ccc(N)cc2)s1`, for which the fold change turned out to be 0.85.
As to `CN=C(NC#N)NCCSCc1nc[nH]c1C`, the fold change amounted to 0.5.
To `CC1=CC(=O)c2ccccc2C1=O` belongs 0.86; to `CC(C[N+](C)(C)C)OC(N)=O` (stereo not given), 0.9.
To `CC(=O)OCC(=O)[C@@]1(O)CCC2C3CCC4=CC(=O)CC[C@]4(C)C3C(=O)C[C@@]21C` (stereo not given in full) belongs 0.62; to `OC[C@H]1O[C@@H](O[C@@H]2[C@@H](CO)O[C@](O)(CO)[C@H]2O)[C@H](O)[C@@H](O)[C@H]1O`, 0.82; to `c1coc(CNc2ncnc3nc[nH]c23)c1`, 1.22.
Turning to `C=C(C)[C@H]1CC=C(C(=O)O)CC1`, the fold change stood at 1.32.
To `C=Cc1c(C)c2cc3[nH]c(cc4nc(cc5nc(cc1[nH]2)C(C)=C5CCC(=O)O)C(CCC(=O)O)=C4C)c(C)c3C=C` belongs 1.09; to `O=C1CCC(N2C(=O)c3ccccc3C2=O)C(=O)N1` (stereo not given), 0.89.
Under `COc1ccc(C2Sc3ccccc3N(CCN(C)C)C(=O)C2OC(C)=O)cc1` (stereo not given) stands 0.53; under `CC(CN(C)C)CN1c2ccccc2CCc2ccccc21` (stereo not given), 1.16; under `CC(C)(Oc1ccc(CCNC(=O)c2ccc(Cl)cc2)cc1)C(=O)O`, 1.4.
To `CC(=O)OCC(=O)[C@H]1CCC2C3CCC4=CC(=O)CC[C@]4(C)C3CC[C@@]21C` (stereo not given in full) belongs 1.05; to `CCCCCC(C)N` (stereo not given), 1.8; to `CC(=O)O[C@H]1C[C@@]2(C)[C@@H](C[C@@H](O)C3[C@]2(C)CC[C@H]2[C@H](C)[C@H](O)CC[C@]32C)/C1=C(/CCC=C(C)C)C(=O)O` (stereo not given in full), 1.
`N[C@@H](CCC(=O)N[C@@H](CS)C(=O)NCC(=O)O)C(=O)O`: the fold change is 1.11.
Under `CCN(CC)CCOC(=O)C(c1ccccc1)C1CCCCC1` (stereo not given) stands 1.12.
To `CCOC(=O)C(Cc1ccc(O)cc1)NC(C)=O` (stereo not given) belongs 0.71.
Under `Cc1ncc([N+](=O)[O-])n1CCO` stands 1.2; under `CCC1(C)CC(=O)NC1=O` (stereo not given), 1.19; under `CCOc1ccc(Cc2nccc3cc(OCC)c(OCC)cc23)cc1OCC`, 1.35.
Take `Cc1cc(C)nc(NS(=O)(=O)c2ccc(N)cc2)n1`: the fold change was 1.02.
Regarding `CC(COc1ccccc1)NC(C)[C@H](O)c1ccc(O)cc1` (stereo not given in full), the fold change turned out to be 5.01.
`O=C(OCc1ccccc1)c1ccccc1`: the fold change turned out to be 0.75.
Under `O=C1OCCN1/N=C/c1ccc([N+](=O)[O-])o1` stands 1.79; under `CN(C)CCC=C1c2ccccc2C=Cc2ccccc21`, 0.63.
To `CC(=O)[C@H]1CCC2C3CC=C4C[C@@H](O)CC[C@]4(C)C3CC[C@@]21C` (stereo not given in full) belongs 0.92; to `CCN1CCCC(OC(=O)C(c2ccccc2)c2ccccc2)C1` (stereo not given), 0.74; to `C[C@H](CS)C(=O)N1CCC[C@H]1C(=O)O`, 0.72.
As to `CN(C)CCC(c1ccccc1)c1ccccn1` (stereo not given), the fold change is 1.7.
To `CC1(C)O[C@@H]2CC3C4C[C@H](F)C5=CC(=O)C=CC5(C)C4C(O)CC3(C)[C@]2(C(=O)CO)O1` (stereo not given in full) belongs 1.4; to `Nc1ccc(S(=O)(=O)Nc2ccccn2)cc1`, 0.76; to `CCc1cccc2c3c([nH]c12)C(CC)(CC(=O)O)OCC3` (stereo not given), 1.02.
To `C[C@](N)(Cc1ccc(O)c(O)c1)C(=O)O` belongs 0.74; to `O=C(O)c1cn(C2CC2)c2cc(N3CCNCC3)c(F)cc2c1=O`, 1.5.
Under `Cc1ccccc1OCC(O)CO` (stereo not given) stands 0.73; under `C1CNCCN1`, 1.04.
`O=c1cc[nH]c(=S)[nH]1`: the fold change is 0.78.
To `CC(C)(C)NCC(O)c1cc(O)cc(O)c1` (stereo not given) belongs 0.99.
